Experimental data: PubChem BioAssay AID501 (PCMD, 2006)
In all, about 62,000 compounds went through this assay and about 35 (0.06%) were called active. No stated cut-off is given here; in the data, active means inhibition above about 32% (passing the limit was not always enough); inconclusive means no clear call, values can overlap the other calls. Only a selection was taken, and actives are over-represented in it overall.

biological target: Cathepsin S (Homo sapiens) (UniProt P25774); test: blockers of CTSS protease activity – biochemical, compound mixtures (AID 501); conditions: recombinant cathepsin S, AMC dipeptide fluorescence, pooled mixtures; active compounds read high;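 tested at 5 µM per compound within 10-compound mixtures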;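 further: 0% = enzyme without compound and 100% = blank without enzyme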
Sequence (P25774 115-331 limits assumed): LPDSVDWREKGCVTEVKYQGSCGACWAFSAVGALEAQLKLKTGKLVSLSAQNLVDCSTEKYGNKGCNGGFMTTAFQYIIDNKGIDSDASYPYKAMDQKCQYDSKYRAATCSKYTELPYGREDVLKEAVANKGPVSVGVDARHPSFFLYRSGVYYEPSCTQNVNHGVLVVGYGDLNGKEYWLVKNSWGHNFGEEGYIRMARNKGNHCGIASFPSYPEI

inhibition, inactive:
CCn1c(SCC(=O)Nc2cc(C)ccc2C)nnc1-c1cnccn1 -6.74%
O=C(O)CSCNC(=O)CC12CC3CC(CC(C3)C1)C2 1.12%
CCCCc1cc(=O)oc2cc(C)cc(OCc3nn[nH]n3)c12 1.43%
CCOC(=O)c1sc(N(Cc2ccccc2)C(=O)CN2C(=O)CN(C)C2=O)nc1C -1.84%
CCOc1ccc(OCC)c(NC(=O)CN(C)S(=O)(=O)c2cccc3nsnc23)c1 -22.2%
CCOC(=O)CSc1nccc(N(C)C)c1C#N 14.4%
Cc1cccc(N2CCN(Cc3c(C)n(C)n(-c4ccccc4)c3=O)CC2)c1C -2.31%
CCN(C(=O)CSc1ncn[nH]1)c1cccc2ccccc12 2.39%
CCc1ccccc1NC(=O)CSc1nnc([C@@H](NC(=O)OC(C)(C)C)C(C)C)o1 9.29%
CC1(C)CCCC2=C1CC1C(=O)N(c3ccccc3)C(=O)C1C2 (centres undefined) 8.69%
O=c1/c(=C/c2ccc(CNS(=O)(=O)c3ccccc3)o2)sc2n1CCN=2 -0.38%
O=C(NC(c1ccccc1)c1ccccc1)N1CCN(CCO)CC1 10.9%
O=C(NCc1ccccn1)Nc1ccc(F)cc1 17.6%
CCOc1ccc(C2C(C(=O)O)c3ccccc3C(=O)N2CCN2CCOCC2)cc1 (centres undefined) 39.9%
Cn1c(=O)cc(SCC(=O)N2CCCC2)c2cc(Cl)ccc21 1.36%
CC(C)Nc1nc(N(c2ccccc2)c2ccccc2)nc(-n2ccnc2)n1 -8.9%
COc1ccc(C(=O)Nc2ccc3c(c2)OCO3)cc1OC -4.12%
CC(CCc1ccccc1)NC(=O)c1ccc(Br)o1 (centres undefined) -7.32%
Cn1c(=O)[nH]c(=O)c2c1nc(N1CCCCCC1)n2CC(=O)c1ccccc1 12.8%
CCOc1ccccc1Nc1nnc(SCC(=O)Nc2cc(C)on2)s1 8.96%
CCN(CC)C(=O)CSc1nnc(-c2ccc(S(=O)(=O)NCc3ccccc3Cl)cc2)o1 6.42%
CCN(CC)P(=O)(/C(Cl)=C\Nc1c(C)n(C)n(-c2ccccc2)c1=O)N(CC)CC 0.845%
FC(F)Oc1ccccc1C1CC(c2ccc(Br)s2)Nc2ncnn21 (centres undefined) 1.68%
C#CCN1CC(C)/C(=N/O)CC1C (centres undefined) -8.55%
CC(NC(=O)c1ccco1)C(=O)Nc1nc(-c2ccccn2)cs1 (centres undefined) 12%
Cc1ccc(C(=O)NCC(=O)O)cc1S(=O)(=O)N1CCCCC1 -10.7%
COCCn1c(CN(Cc2ccccc2)Cc2ccccc2)nc2c1c(=O)n(C)c(=O)n2C 9.43%
CC1(C)CC(CCC(=O)Nc2ccccc2Cl)C(=O)O1 (centres undefined) -3.38%
NC(=O)c1ccsc1NC(=O)c1ccco1 7.91%
CC(C)N1C(=O)C2C(C(=O)NC3CCCCC3)C3C=CC2(O3)C1C(=O)NC1CCCC1 (centres undefined) -8.37%
O=C(C1CCN(c2nnc(-n3cccc3)s2)CC1)N1CCc2ccccc2C1 4.27%
Cc1cccc(N2CCN(C(=O)C3CCN(S(=O)(=O)c4cnc[nH]4)CC3)CC2)c1C -2.09%
CCn1cc(C(=O)NCc2ccc(OC)cc2OC)c(=O)c2ccc(C)nc21 0.185%
O=C(CN1CCN(c2ncc(C(F)(F)F)cc2Cl)CC1)Nc1ccc2c(c1)OCO2 13.5%
CC(C)n1c(C(O)c2ccccc2)nc2ccccc21 (centres undefined) -7.12%
Cc1nnc(N(Cc2ccco2)C(=O)c2ccno2)s1 -4.35%
O=C(C1CCCO1)N(Cc1ccccc1)c1ccccc1 (centres undefined) -2.27%
CC1CCCC(N2CCN(C(=O)c3ccc(F)cc3)CC2)C1 (centres undefined) -4.6%
COc1ccccc1NC(=O)CSc1nnc(Cn2nnc(-c3ccccc3)n2)n1-c1ccccc1 -0.79%
Nc1nnc(C2CCCC2)s1 14.3%
Cc1cc(Nc2cccc(C)c2C)n2ncnc2n1 -1.92%
Cc1ccc(-c2noc(CSc3nnc(-c4ccccc4)n3C)n2)cc1 -4.08%
COc1ccc(Br)cc1S(=O)(=O)N1CCN=C1C -2.2%
Cc1ccc(S(=O)(=O)NCc2cn3ccsc3n2)c(C)c1 -2.17%
Cc1cnc(NC(=O)CSc2nnc(-c3ccccc3)n2Cc2ccccc2)s1 11.8%
Cc1ccsc1C(C(=O)NC1CCCCC1)N(C(=O)Cc1cccs1)C1CC1 (centres undefined) 6.71%
COCCn1c(=O)[nH]c2cc(C(=O)NCc3cccnc3)ccc2c1=O 4.14%
CCn1cc(C(=O)N2CCN(Cc3ccc4c(c3)OCO4)CC2)c2cc(OC)c(OC)cc2c1=O 0.555%
Cn1c(=NC(=O)CSCC(=O)N2CCOCC2)sc2ccccc21 14.7%
CCc1nnc(NC(=O)CSc2nnc(-c3ccncc3)n2Cc2ccccc2)s1 15.4%
Cn1cnc2c1c(=O)n(Cc1c(Cl)cccc1Cl)c(=O)n2C -2.21%
CCOC(=O)c1sc(=S)n2c1[nH]c(=O)c1ccc(C(=O)OC)cc12 -0.96%
CC12COC3(C(=O)Nc4ccc(Cl)cn4)CC1CCC32C (centres undefined) -6.89%
CCOC(=O)c1c(C)[nH]c(C)c1C(=O)CSc1nc(N)cc(N)n1 5.32%
O=C(Cn1cc2c(n1)CCCCC2)NCCN1CCOCC1 7.2%
COC(=O)C1(S(=O)(=O)C2(C(=O)OC)CCCC2)CCCC1 -5.82%

inhibition, active:
Cn1c(C(=O)NCCN2CCc3ccccc3C2)cc2c(=O)[nH]c3ccccc3c21 45.6%
Cc1ccc(C(=O)Nc2ccc3c(c2)OCO3)cc1S(=O)(=O)N1CCCCC1 85.5%
COC(=O)c1[nH]c2cccc(C)c2c1NC(=O)CN1CCCc2ccccc21 51.2%
